# In PubChem BioAssay (Tox21):
# “And” between values parts separate entries of the source, which are not always exact repeats. Equal values may be shown once. Inconclusive results are not listed. A call without a number means that no potency is given here. Some compounds were tested as several samples or in several runs, with calls that do not always agree. The source made the active and inactive calls. Unless noted, calls follow the shape of the dose curve; as a rule, active = well fitted curve in the direction sought with a large enough effect in the repeat runs; inconclusive = weak or mixed curves; inactive = no such curve, though single readings can be large; an effect the other way counts as inactive or inconclusive.
# Legend:
# [1] = qHTS assay to identify small molecule agonists of the RXR signaling pathway - cell viability counter screen (AID 1159529); also: nearly all actives have a fitted effect of over 50% in size; also: potency is read from the fitted curve at half-maximal effect
# Method in brief: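 RXR-alpha-UAS-bla HEK 293T cells in medium with 2% charcoal-stripped FBS were preincubated 5 hr, then exposed to compounds for 16 hr at 37 C. Viability was read as CellTiter-Glo luminescence after 30 min at room temperature.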
# [2] = qHTS assay to identify small molecule antagonists of the retinoid acid receptor (RAR) signaling pathway - cell viability counter screen (AID 1159551); also: nearly all actives have a fitted effect of over 35% in size; also: potency is read from the fitted curve at half-maximal effect
# Method in brief: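 C3RL4 RARE-luciferase line; cpds + retinol 1 uM final, 6 h, 37 C/5% CO2; CellTiter-Glo ATP luminescence, 30 min RT.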
# [3] = qHTS assay to identify small molecule antagonists of the estrogen related receptor (ERR) signaling pathway from Tox21 library - cell viability counter screen (AID 1224834); also: nearly all actives have a fitted effect of over 30% in size; also: potency is read from the fitted curve at half-maximal effect
# Method in brief: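 Multiplexed viability counter screen in ERR cells: 17.5 h compound exposure at 37 C, CellTiter-Fluor added, 30 min at 37 C/5% CO2, fluorescence read.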
# [4] = target: Luciferin 4-monooxygenase (Photinus pyralis) (UniProt P08659); assay: qHTS assay to identify small molecule inhibitors of firefly luciferase (AID 1224835); also: series mostly up to about 120 µM; nearly all actives have a fitted effect of over 25% in size
# Chain of Luciferin 4-monooxygenase (Photinus pyralis) (P08659 whole entry, looked up): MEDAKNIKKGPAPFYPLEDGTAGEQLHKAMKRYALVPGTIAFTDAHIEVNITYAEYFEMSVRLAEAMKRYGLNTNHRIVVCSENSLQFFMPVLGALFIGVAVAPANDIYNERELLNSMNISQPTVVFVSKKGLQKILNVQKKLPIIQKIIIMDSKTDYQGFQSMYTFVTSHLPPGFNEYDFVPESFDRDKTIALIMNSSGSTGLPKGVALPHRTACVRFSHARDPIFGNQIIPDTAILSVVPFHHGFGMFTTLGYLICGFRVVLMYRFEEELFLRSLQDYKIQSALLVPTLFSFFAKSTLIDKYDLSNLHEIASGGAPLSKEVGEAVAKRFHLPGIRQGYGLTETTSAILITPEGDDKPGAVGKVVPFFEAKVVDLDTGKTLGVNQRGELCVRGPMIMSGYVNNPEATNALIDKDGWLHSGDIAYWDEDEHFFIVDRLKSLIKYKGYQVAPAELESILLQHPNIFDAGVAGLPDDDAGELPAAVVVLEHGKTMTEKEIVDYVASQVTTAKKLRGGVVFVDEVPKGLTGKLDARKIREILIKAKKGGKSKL
# Method in brief: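 Quantitative HTS format; KM concentrations of both substrates. Purified P. pyralis FLuc activity quantified from luminescence images.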
# [5] = qHTS assay to identify small molecule agonists of the constitutive androstane receptor (CAR) signaling pathway - cell viability counter screen (AID 1224836); also: series mostly up to about 92 µM; nearly all actives have a fitted effect of over 45% in size
# Method in brief: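 HepG2 cells stably carrying hCAR and a CYP2B6-2.2kb reporter were plated 4 h, then given compounds at 15 concentrations plus PK11195 (final 0.75 uM). After 23 h at 37 C, viability was read by CellTiter-Fluor fluorescence.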
# [6] = qHTS assay to identify small molecule antagonists of the constitutive androstane receptor (CAR) signaling pathway - cell viability counter screen (AID 1224837); also: series mostly up to about 92 µM; nearly all actives have a fitted effect of over 45% in size
# Method in brief: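 Read-out: CellTiter-Fluor fluorescence after 23 hr at 37 C/5% CO2. Cells: HepG2 double-stable for hCAR and CYP2B6-2.2kb. Compounds tested at 15 concentrations in the presence of CITCO, final concentration 50 nM.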
# [7] = target: Nuclear receptor subfamily 1 group I member 3 (Homo sapiens) (UniProt Q14994); assay: qHTS assay to identify small molecule antagonists of the constitutive androstane receptor (CAR) signaling pathway (AID 1224838); also: nearly all actives have a fitted effect of over 40% in size; also: potency is read from the fitted curve at half-maximal effect
# Chain of Nuclear receptor subfamily 1 group I member 3 (Homo sapiens) (Q14994 whole entry, looked up): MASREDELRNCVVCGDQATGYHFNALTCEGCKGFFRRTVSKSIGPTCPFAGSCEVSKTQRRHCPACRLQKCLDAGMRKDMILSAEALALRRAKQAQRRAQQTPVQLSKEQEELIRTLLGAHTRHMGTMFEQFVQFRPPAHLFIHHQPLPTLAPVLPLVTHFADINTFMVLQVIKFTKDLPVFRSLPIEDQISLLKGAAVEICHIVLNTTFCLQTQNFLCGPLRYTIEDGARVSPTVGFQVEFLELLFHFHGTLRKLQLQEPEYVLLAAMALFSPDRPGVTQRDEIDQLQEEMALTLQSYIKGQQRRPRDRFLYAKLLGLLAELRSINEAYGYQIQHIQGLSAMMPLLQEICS
# Method in brief: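 Read-out: ONE-Glo luciferase luminescence after 30 min at room temperature. HepG2-CYP2B6-hCAR double-stable cells, compounds in 15-point titration plus 50 nM CITCO final, 24 h at 37 C/5% CO2.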
# [8] = target: Nuclear receptor subfamily 1 group I member 3 (Homo sapiens) (UniProt Q14994); assay: qHTS assay to identify small molecule agonists of the constitutive androstane receptor (CAR) signaling pathway (AID 1224839); also: nearly all actives have a fitted effect of over 15% in size; also: potency is read from the fitted curve at half-maximal effect
# Method in brief: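 HepG2 cells stably expressing hCAR and a CYP2B6-2.2kb luciferase reporter were treated with compounds at 15 concentrations plus 0.75 uM PK11195 (final) for 24 h at 37 C; luminescence was read after ONE-Glo addition.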
# [9] = qHTS assay to identify small molecule antagonists of the estrogen related receptor signaling pathway with the pleiotropic PPARgamma coactivator (PGC) from Tox21 10K library - cell viability counter screen (AID 1224840; active = well fitted cell-killing curve with a large enough effect in the repeat runs, not every such curve was filed as active; also: nearly all actives have a fitted effect of over 40% in size; also: potency is read from the fitted curve at half-maximal effect)
# Method in brief: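 Fluorescence read-out of CellTiter-Fluor viability reagent, added after cells had been exposed to compound in DMSO for 17.5 h at 37 C; 30 min development at 37 C/5% CO2. Cells: PGC/ERR line, 2,000/well.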
# [10] = qHTS assay to identify small molecule antagonists of the retinoic acid receptor (RAR) signaling pathway (AID 1159552; also: nearly all actives have a fitted effect of over 50% in size; also: potency is read from the fitted curve at half-maximal effect)
# Method in brief: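 RARE-luc C3RL4 cells; cpds + 1 uM (final) retinol, 6 hr, 37 C/5% CO2; luciferase reagent, 30 min RT, luminescence readout. Inhibitors of retinol-driven signal scored.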
# [11] = qHTS assay to identify small molecule agonists of the retinoic acid receptor (RAR) signaling pathway (AID 1159553); also: potency is read from the fitted curve at half-maximal effect
# Method in brief: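 RARE-luc C3RL4 cells; overnight attachment 37 C/5% CO2; compound (DMSO) 6 hr; luciferase reagent, 30 min RT; luminescence read-out.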
# [12] = qHTS assay to identify small molecule antagonists of the estrogen related receptor signaling pathway with the pleiotropic PPARgamma coactivator (PGC) from Tox21 10K library (AID 1224841; call rule not given here; also: actives are mostly falling curves and most rising ones were filed inactive; nearly all actives have a fitted effect of over 50% in size; also: potency is read from the fitted curve at half-maximal effect)
# Method in brief: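 Luminescence read-out (One-Glo luciferase reagent, 30 min at room temperature) from PGC/ERR cells exposed to DMSO-dissolved test compounds for 18 h at 37 C; cells, 2,000 per well, had been preincubated 6 h before compound transfer.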
# [13] = qHTS assay to identify small molecule antagonists of the estrogen related receptor (ERR) signaling pathway - cell viability counter screen (AID 1224818); also: series mostly up to about 46 µM
# Method in brief: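 Fluorescence from CellTiter-Fluor, read 30 min after reagent addition at 37 C, measured viability of ERR cells exposed to compounds for 17.5 h. Cells had settled 6 h before dosing.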
# [14] = qHTS assay to identify small molecule antagonists of the estrogen related receptor (ERR) signaling pathway (AID 1224819;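 also: luminescence from an ERR-driven luciferase reporter measured with One-Glo reagent; series mostly up to about 46 µM; nearly all actives have a fitted effect of over 50% in size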)
# Method in brief: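 Luminescence readout (One-Glo, 30 min, RT) of ERR cell line after 18 h compound exposure at 37 C; cells seeded 2,000/well, pre-incubated 6 h, compounds pinned from DMSO stocks.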
# [15] = qHTS assay to identify small molecule agonists of the estrogen related receptor (ERR) signaling pathway (AID 1224820)
# Method in brief: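 An ERR cell line provided by NTP was seeded at 2,000 cells per well and allowed to settle for 6 h before compounds in DMSO were added. After 18 h at 37 C, luciferase activity was measured by One-Glo luminescence.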
# [16] = test system: estrogen-related receptor alpha (ERRalpha) with PGC-1alpha coactivator, human; assay: qHTS assay to identify small molecule antagonists of the estrogen related receptor signaling pathway with the pleiotropic PPARgamma coactivator (PGC) (AID 1224821; calls by dose curve)
# Method in brief: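 A PGC/ERR cell line supplied by NTP is seeded, allowed 6 h at 37 C, and treated with test compounds in DMSO for 18 h. Signal is then measured as luciferase luminescence using One-Glo.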
# [17] = qHTS assay to identify small molecule antagonists of the estrogen related receptor signaling pathway with the pleiotropic PPARgamma coactivator (PGC) cell viability counter screen (AID 1224822; also: series mostly up to about 46 µM)
# Method in brief: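 Fluorescence read-out of CellTiter-Fluor after 30 min at 37 C; PGC/ERR cells, 2,000 per well, had been exposed to DMSO-dissolved compounds for 17.5 h following a 6 h pre-incubation.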
# [18] = qHTS assay to identify small molecule agonists of the estrogen related receptor signaling pathway with the pleiotropic PPARgamma coactivator (PGC) (AID 1224823)
# Method in brief: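 Compounds dissolved in DMSO are added by pin tool to PGC/ERR cells that have settled for 6 h, and incubation continues 18 h at 37 C. Reporter output is measured as One-Glo luminescence.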
# [19] = qHTS assay to identify small molecule agonists of the estrogen related receptor signaling pathway with the pleiotropic PPARgamma coactivator (PGC) from Tox21 10K library (AID 1224842); also: nearly all actives have a fitted effect of over 15% in size
# Method in brief: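 PGC/ERR reporter cells (NTP line) were seeded 2,000 per well, rested 6 h at 37 C/5% CO2, then pin-dosed with compounds in DMSO for 18 h at 37 C; luciferase read by One-Glo luminescence after 30 min at room temperature.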
smiles,measurement,setting,value
CCOc1nc(F)cc2nc(S(=O)(=O)Nc3c(Cl)cccc3Cl)nn12,Potency,[1],inactive
same,Potency,[2],inactive
same,Potency,[3],inactive
same,Potency,[4],inactive
same,Potency,[5],inactive
same,Potency,[6],inactive
same,Potency,[7],inactive
same,Potency,[8],inactive
same,Potency,[9],inactive
O=C(CCl)c1ccc(Cl)cc1Cl,Potency,[1],inactive and 13.4 µM (active)
same,Potency,[10],1.88 µM (active)
same,Potency,[3],inactive and 21.1 µM (active)
same,Potency,[4],inactive
same,Potency,[5],inactive
same,Potency,[6],inactive
same,Potency,[7],13.3 µM (active)
same,Potency,[8],inactive
same,Potency,[9],inactive
Cc1c(F)c(F)c(COC(=O)C2C(/C=C(\Cl)C(F)(F)F)C2(C)C)c(F)c1F (centres undefined),Potency,[1],inactive
same,Potency,[11],inactive
same,Potency,[3],inactive
same,Potency,[4],inactive
same,Potency,[5],inactive
same,Potency,[6],inactive
same,Potency,[9],inactive
CCCCCCCCOC(=O)c1ccc(C(=O)OCCCCCCCC)c(C(=O)OCCCCCCCC)c1,Potency,[1],inactive
same,Potency,[2],inactive
same,Potency,[11],inactive
same,Potency,[3],inactive
same,Potency,[4],inactive
same,Potency,[5],inactive
same,Potency,[6],inactive
same,Potency,[7],inactive
same,Potency,[8],inactive
same,Potency,[9],inactive
CCOS(C)(=O)=O,Potency,[1],inactive
same,Potency,[10],inactive
same,Potency,[11],inactive
same,Potency,[3],inactive
same,Potency,[5],inactive
same,Potency,[6],inactive
same,Potency,[9],inactive
CC(=O)CCC(C)=O,Potency,[1],inactive
same,Potency,[2],inactive
same,Potency,[4],inactive
same,Potency,[6],inactive
same,Potency,[7],inactive
same,Potency,[8],inactive
same,Potency,[9],inactive
CN1C[C@H](CNC(=O)OCc2ccccc2)C[C@@H]2c3cccc4c3c(cn4C)C[C@H]21,Potency,[1],inactive
same,Potency,[10],inactive
same,Potency,[11],inactive
same,Potency,[5],inactive
same,Potency,[6],inactive
same,Potency,[7],inactive
same,Potency,[8],inactive
same,Potency,[9],inactive
COc1ccc(-c2ccccc2)cc1NNC(=O)OC(C)C,Potency,[1],inactive
same,Potency,[10],inactive
same,Potency,[11],inactive
same,Potency,[3],63.7 µM (active)
same,Potency,[4],inactive
same,Potency,[6],inactive
same,Potency,[7],inactive
same,Potency,[8],63.7 µM (active)
same,Potency,[12],35.8 µM (active)
BrCC(Br)C1CCC(Br)C(Br)C1 (centres undefined),Potency,[1],inactive
same,Potency,[2],inactive
same,Potency,[11],inactive
same,Potency,[3],inactive
same,Potency,[4],inactive
same,Potency,[5],inactive
same,Potency,[6],inactive
same,Potency,[7],inactive
same,Potency,[9],inactive
C=CC[C@]1(O)CC[C@H]2[C@@H]3CCC4=CC(=O)CCC4=C3C=C[C@@]21C,Potency,[1],23.9 µM (active)
same,Potency,[2],33.5 µM (active)
same,Potency,[4],inactive
same,Potency,[9],inactive
CCOP(=S)(OCC)Oc1nc(Cl)c(Cl)cc1Cl,Potency,[1],21.9 µM (active) and 49 µM (active)
same,Potency,[2],61.3 µM (active) and inactive
same,Potency,[4],inactive
same,Potency,[5],inactive
same,Potency,[6],inactive
same,Potency,[7],inactive
same,Potency,[8],27.4 µM (active) and 30.6 µM (active)
same,Potency,[9],inactive
O=C(NC(=O)c1c(F)cccc1F)Nc1cc(Cl)c(Oc2ncc(C(F)(F)F)cc2Cl)c(Cl)c1,Potency,[1],inactive
same,Potency,[2],inactive
same,Potency,[4],inactive
same,Potency,[5],inactive
same,Potency,[6],inactive
same,Potency,[7],inactive
same,Potency,[9],inactive
O=C(NC(=O)c1c(F)cccc1F)Nc1ccc(OC(F)(F)C(F)OC(F)(F)F)c(Cl)c1 (centres undefined),Potency,[1],inactive
same,Potency,[2],inactive
same,Potency,[3],inactive
same,Potency,[5],inactive
same,Potency,[6],inactive
same,Potency,[9],inactive
same,Potency,[12],inactive
NS(=O)(=O)C(F)(F)C(F)(F)C(F)(F)C(F)(F)C(F)(F)C(F)(F)C(F)(F)C(F)(F)F,Potency,[1],inactive
same,Potency,[10],inactive
same,Potency,[11],inactive
same,Potency,[4],inactive
same,Potency,[5],inactive
same,Potency,[6],inactive
same,Potency,[7],inactive
same,Potency,[8],inactive
same,Potency,[9],inactive
same,Potency,[12],inactive
COCCOCCO,Potency,[2],inactive
same,Potency,[11],inactive
same,outcome,[13],inactive
same,outcome,[14],inactive
same,outcome,[15],inactive
same,Potency,[16],inactive
same,Potency,[17],inactive
same,outcome,[18],inactive
same,Potency,[3],inactive
same,Potency,[4],inactive
same,Potency,[5],inactive
same,Potency,[6],inactive
same,Potency,[7],inactive
same,Potency,[8],inactive
same,Potency,[9],inactive
same,Potency,[12],inactive
OCCCBr,Potency,[2],inactive
same,Potency,[10],inactive
same,Potency,[11],inactive
same,outcome,[13],inactive
same,outcome,[14],inactive
same,outcome,[15],inactive
same,Potency,[16],inactive
same,Potency,[17],inactive
same,outcome,[18],inactive
same,Potency,[3],inactive
same,Potency,[5],inactive
same,Potency,[6],inactive
same,Potency,[7],inactive
same,Potency,[8],inactive
same,Potency,[9],inactive
same,Potency,[19],inactive
COc1nn(CSP(=S)(OC)OC)c(=O)s1,Potency,[2],inactive
same,outcome,[13],inactive
same,Potency,[17],inactive
same,Potency,[5],inactive
same,Potency,[6],inactive
same,Potency,[7],inactive
Cc1ccc(-c2c(Cl)nc(C#N)n2S(=O)(=O)N(C)C)cc1,Potency,[2],inactive
same,Potency,[10],inactive
same,Potency,[11],68.5 µM (active)
same,Potency,[3],54.4 µM (active)
same,Potency,[8],inactive
same,Potency,[9],61.1 µM (active)
CCCC(Cn1cncn1)c1ccc(Cl)cc1Cl (centres undefined),Potency,[2],inactive
same,Potency,[11],inactive
same,Potency,[3],54.5 µM (active)
same,Potency,[4],inactive
same,Potency,[7],inactive
same,Potency,[12],30.6 µM (active)
CNP(=O)(OC)Oc1ccc(C(C)(C)C)cc1Cl (centres undefined),Potency,[2],inactive
same,Potency,[10],inactive
same,Potency,[11],inactive
same,Potency,[3],inactive
same,Potency,[6],inactive
same,Potency,[7],inactive
same,Potency,[8],48.6 µM (active)
same,Potency,[9],inactive
same,Potency,[12],inactive
same,Potency,[19],inactive
N#Cc1cc(I)c(O)c(I)c1,Potency,[2],inactive
same,Potency,[10],68.6 µM (active)
same,Potency,[11],inactive
same,Potency,[7],61.1 µM (active)
same,Potency,[12],30.6 µM (active)
same,Potency,[19],inactive
CCOP(=S)(OCC)Oc1cc(Cl)c(Br)cc1Cl,Potency,[2],inactive
same,Potency,[10],inactive
same,Potency,[11],inactive
same,Potency,[3],inactive
same,Potency,[4],inactive
same,Potency,[6],inactive
same,Potency,[7],inactive
same,Potency,[8],21.7 µM (active)
same,Potency,[9],inactive
COP(=S)(Oc1cc(Cl)c(Br)cc1Cl)c1ccccc1 (centres undefined),Potency,[11],inactive
same,Potency,[3],inactive
same,Potency,[4],inactive
same,Potency,[5],inactive
same,Potency,[6],inactive
same,Potency,[7],inactive
same,Potency,[9],inactive
same,Potency,[12],54.5 µM (active)
